This passage reports z-score results from PubChem BioAssay AID488969 (Vanderbilt High Throughput Screening Facility, 2010).

Molecules are shown by their SMILES. The full ranking holds about 110,000 compounds; the median of “z-score” is about -0.1, and the highest 2% start at about 2. This excerpt belongs to a sample that is enriched for the highest values. The source made the active and inactive calls.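 Rule for the calls: active = z-score in the third read window above 3 or below -3; inactive = the rest.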

Sequence of Metabotropic glutamate receptor 8 (Rattus norvegicus) (P70579 whole entry, looked up): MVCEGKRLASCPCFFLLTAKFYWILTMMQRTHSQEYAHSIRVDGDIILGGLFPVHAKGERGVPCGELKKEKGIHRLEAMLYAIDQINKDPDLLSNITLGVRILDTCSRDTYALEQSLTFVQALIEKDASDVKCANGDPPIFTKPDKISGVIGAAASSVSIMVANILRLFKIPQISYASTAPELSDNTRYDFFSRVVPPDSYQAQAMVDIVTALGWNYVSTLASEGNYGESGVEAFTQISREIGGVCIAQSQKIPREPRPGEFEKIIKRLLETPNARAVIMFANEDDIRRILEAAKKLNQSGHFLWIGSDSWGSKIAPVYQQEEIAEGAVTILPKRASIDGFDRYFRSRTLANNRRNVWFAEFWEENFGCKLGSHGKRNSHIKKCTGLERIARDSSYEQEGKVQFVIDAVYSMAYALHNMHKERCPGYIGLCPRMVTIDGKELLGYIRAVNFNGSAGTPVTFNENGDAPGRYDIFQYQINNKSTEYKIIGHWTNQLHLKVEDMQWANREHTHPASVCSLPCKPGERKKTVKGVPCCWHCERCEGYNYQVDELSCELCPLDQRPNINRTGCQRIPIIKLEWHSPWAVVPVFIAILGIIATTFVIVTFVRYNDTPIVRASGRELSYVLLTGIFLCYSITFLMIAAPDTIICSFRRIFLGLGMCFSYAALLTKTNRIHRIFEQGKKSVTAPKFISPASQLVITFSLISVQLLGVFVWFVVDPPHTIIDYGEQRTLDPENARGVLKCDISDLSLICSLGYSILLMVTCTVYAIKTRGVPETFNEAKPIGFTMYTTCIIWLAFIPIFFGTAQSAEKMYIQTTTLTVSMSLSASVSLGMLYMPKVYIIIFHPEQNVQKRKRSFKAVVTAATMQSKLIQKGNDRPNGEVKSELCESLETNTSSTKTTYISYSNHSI

The assay concerns the target Metabotropic glutamate receptor 8 (Rattus norvegicus) (UniProt P70579). The assay can be described thus: mGluR8 Gi/Go-coupled signaling modulation – cell-based, rat, thallium flux, HTS, primary screen (AID 488969). As to conditions: HEK293 rat mGluR8, GIRK (G protein-gated inwardly rectifying potassium channel) thallium flux, FluoZin2; at 10 µM; stronger effect = higher value; submaximal glutamate (EC20) added with thallium.
`CCOC(=O)c1c(NC=O)sc2c1CCC2`: the z-score is -0.85.

`COc1ccc(NC(=O)CSc2nc(N)c3cc4c(nc3n2)CCCC4)cc1`: the z-score was -0.916.

Molecule `COc1ccc(Nc2ncnc3c2cnn3Cc2ccccc2)cc1OC` yielded a z-score of -0.181.

Consider `CCCCn1c(SC(C)C(N)=O)nc2cc(C(=O)OC)ccc2c1=O` (configuration not stated), for which the z-score was 3 (active).

In the case of `Cc1cccc(NC(=S)/N=C(\N)Nc2nc(C)c3ccc(C)cc3n2)c1`, the z-score was -0.215.

For the molecule `Cc1nc2ccccc2c(=O)n1/N=C/c1ccccc1`, the z-score was -0.0985.

`CC(C)C(=O)Nc1nnc(-c2ccccc2)o1` displayed a z-score of 0.162.

`CCCCn1c(=O)[nH]c(=O)c2c1ncn2Cc1ccco1` yielded a z-score of -0.249.

`CCN(CC)CCNC(=O)CS(=O)Cc1nc(-c2ccc(Cl)cc2)oc1C` (configuration not stated) displayed a z-score of 2.41.

Molecule `Cc1cccc(NC(=O)NC(=S)NC(=O)c2ccccc2)c1` showed a z-score of 2.86.

Molecule `CC(C)c1c(O)nc(SCC(=O)N2CCOCC2)[nH]c1=O` gave a z-score of -0.357.

For `CC(C)C(=O)NC(=S)NCC(=O)c1ccccc1`, the z-score was -0.37.

In the case of `O=C(Nc1ccccc1)c1ccccc1NS(=O)(=O)c1ccc(Cl)s1`, the z-score was -3.39 (active).

As for `Cc1ccc(N2CC(C(=O)N/N=C/c3cccc([N+](=O)[O-])c3)CC2=O)cc1` (configuration not stated), the z-score is -0.282.

Molecule `O=C(COc1ncnc2ccc(Br)cc12)NCc1ccc2c(c1)OCO2` had a z-score of -0.00987.

For `CCCC(=O)Nc1ccc(NC(=O)c2cccc(OC)c2)nc1`, the z-score stood at 2.18.

As to `O=C(CSc1nc2ccccc2n1CC(=O)N1CCCC1)Nc1nccs1`, the z-score was 0.452.

As to `O=S(=O)(NC1CC1)c1ccc(S(=O)(=O)N(Cc2ccccn2)C2CCCC2)cc1`, the z-score is -0.114.

For the molecule `CC(C)OP(=O)(OC(C)C)C1(O)C(=O)Nc2ccccc21` (configuration not stated), the z-score was -0.0437.

In turn, `CCOC(=O)CSc1nnc(CNc2cccc(Cl)c2)n1-c1ccccc1` came in with a z-score of 2.85.

Molecule `OC(CSc1ccccc1Cl)CN1CCN(c2ccc(F)cc2)CC1` (configuration not stated) returned a z-score of -0.618.

Regarding `O=C(Nc1ccccc1)c1cccnc1N1CCCC1`, the z-score was 0.569.

`CCSc1cc(N2CCCC2)nc(-c2ccccc2Cl)n1` returned a z-score of -0.31.

`CCOC(=O)c1cn2nc(-c3ccc(OCC)cc3)cc2nc1C1CCN(C(=O)OC(C)(C)C)CC1` registered a z-score of -0.13.

In turn, `Cc1cc(C)n(-c2nc3ccccc3nc2Nc2ccc(CC(=O)O)cc2)n1` displayed a z-score of 1.13.

The molecule `Cc1onc(-c2ccccc2)c1C(=O)NNC(=S)NC(=O)c1ccc(Cl)cc1Cl` came in with a z-score of 0.272.

On to `S=C(Nc1ccc(Cl)cc1)N1CCCCC1`, for which the z-score is -0.262.

In turn, `O=C(c1ccccc1)n1ccn(-c2ccccc2)c1=S` registered a z-score of -1.09.

For `Cc1cc(N/C(=N\S(=O)(=O)c2ccc(F)cc2F)c2ccccc2)no1`, the z-score is 0.0702.

For `Cc1nc(/N=C(\N)NC(=O)N2c3ccccc3Sc3ccccc32)nc2ccccc12`, the z-score is -0.0514.

Take `CC(=O)c1cccc(NC(=O)C2CCCN2S(=O)(=O)c2cccc3cccnc23)c1` (configuration not stated): the z-score is 4.14 (active).

In the case of `Cc1ccc(C(=O)NC(=S)Nc2ccc(Oc3ccc(Cl)cc3)cc2)cc1`, the z-score is 0.157.
